Assay results from PubChem BioAssay (EPA / NIEHS).
The source made the active and inactive calls. How the source made its calls: active means hit-call score of the fitted dose curve at least 0.9, where 1 is the maximum; inactive means score below 0.9.

test: CCTE_Harrill_HTTr_Viability_DMEM_12hr: (Pilot) CCTE's 12-hour Cell Viability Assessment for the High-Throughput Transcriptomics (HTTr) Platform, in MCF-7 cells cultured in DMEM + 10% fetal bovine serum, Harrill Lab (AID 2283974)
Procedure, shortened: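 MCF-7 cells in DMEM + 10% FBS exposed 12 h to an eight-point dilution series; membrane integrity scored by propidium iodide exclusion with high-content imaging, bidirectional fitting versus DMSO.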

Compound | outcome | AC50
Cc1oc(-c2ccccc2)nc1CCOc1ccc(C[C@H](Nc2ccccc2C(=O)c2ccccc2)C(=O)O)cc1 | inactive | –
CCC(=C(c1ccc(O)cc1)c1ccc(OCCN(C)C)cc1)c1ccccc1 | – | 63.6 µM (active)
O=C(O)Cc1cc(I)c(Oc2cc(I)c(O)c(I)c2)c(I)c1 | inactive | –

test: CCTE_Harrill_HTTr_Viability_DMEM_24hr: (Pilot) CCTE's 24-hour Cell Viability Assessment for the High-Throughput Transcriptomics (HTTr) Platform, in MCF-7 cells cultured in DMEM + 10% fetal bovine serum, Harrill Lab (AID 2283975)
Procedure, shortened: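 MCF-7 cells in DMEM with 10% FBS exposed for 24 hours to an eight-point dilution series. Membrane integrity by propidium iodide exclusion with high content imaging; bidirectional fit against DMSO.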

Compound | outcome | AC50
Cc1oc(-c2ccccc2)nc1CCOc1ccc(C[C@H](Nc2ccccc2C(=O)c2ccccc2)C(=O)O)cc1 | inactive | –
CCC(=C(c1ccc(O)cc1)c1ccc(OCCN(C)C)cc1)c1ccccc1 | – | 69.4 µM (active)
O=C(O)Cc1cc(I)c(Oc2cc(I)c(O)c(I)c2)c(I)c1 | inactive | –

test: CCTE_Harrill_HTTr_Viability_PRF_DMEM_6hr: (Pilot) CCTE's 6-hour Cell Viability Assessment for the High-Throughput Transcriptomics (HTTr) Platform, in MCF-7 cells cultured phenol red-free DMEM + 10% charcoal-stripped fetal bovine serum, Harrill Lab (AID 2283976)
Text: This is a cell-based assay that evaluates cell viability using high content imaging to evaluate membrane integrity using propidium iodide dye exclusion in a 384 well format.One of seven assay components measured from the CCTE_Harrill_HTTr_Viability assay. This was part of a pilot experiment. This is a cell-based assay that evaluates cell viability in MCF-7 cells cultured in phenol red-free DMEM + 10% charcoal-stripped fetal bovine serum. High content imaging is used to evaluate membrane integrity using propidium iodide dye exclusion. Measurements are taken at 6 hours after chemical dosing in 384-well format.The assay component endpoint CCTE_Harrill_HTTr_Viability_PRF_DMEM_6hr was analyzed with bidirectional fitting relation to DMSO as the negative control and baseline of activity. Using a type of viability reporter to understand changes in cytotoxicity, gain-of-signal activity can be used to evaluate membrane integrity using propidium iodide dye exclusion. To generalize the intended target to other relatable targets, this assay endpoint is annotated to cell cycle, where the subfamily is cytotoxicity.
Chemicals were tested in MCF7 cells in an eight point dilution series with a six hour exposure duration.

Compound | outcome | AC50
Cc1oc(-c2ccccc2)nc1CCOc1ccc(C[C@H](Nc2ccccc2C(=O)c2ccccc2)C(=O)O)cc1 | inactive | –
CCC(=C(c1ccc(O)cc1)c1ccc(OCCN(C)C)cc1)c1ccccc1 | – | 69.8 µM (active)
O=C(O)Cc1cc(I)c(Oc2cc(I)c(O)c(I)c2)c(I)c1 | inactive | –

test: CCTE_Harrill_HTTr_Viability_PRF_DMEM_12hr: (Pilot) CCTE's 12-hour Cell Viability Assessment for the High-Throughput Transcriptomics (HTTr) Platform, in MCF-7 cells cultured in phenol red-free DMEM + 10% charcoal-stripped fetal bovine serum, Harrill Lab (AID 2283977)
Procedure, shortened: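 MCF-7 cells in phenol red-free DMEM with 10% charcoal-stripped FBS exposed 12 hours to an eight-point dilution series. Viability assessed by high-content imaging of propidium iodide exclusion; bidirectional fit versus DMSO.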

Compound | outcome | AC50
Cc1oc(-c2ccccc2)nc1CCOc1ccc(C[C@H](Nc2ccccc2C(=O)c2ccccc2)C(=O)O)cc1 | inactive | –
CCC(=C(c1ccc(O)cc1)c1ccc(OCCN(C)C)cc1)c1ccccc1 | – | 73.1 µM (active)
O=C(O)Cc1cc(I)c(Oc2cc(I)c(O)c(I)c2)c(I)c1 | inactive | –

test: CCTE_Harrill_HTTr_Viability_PRF_DMEM_24hr: (Pilot) CCTE's 24-hour Cell Viability Assessment for the High-Throughput Transcriptomics (HTTr) Platform, in MCF-7 cells cultured in phenol red-free DMEM + 10% charcoal-stripped fetal bovine serum, Harrill Lab (AID 2283980)
Procedure, shortened: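 MCF-7 cells in phenol red-free DMEM with 10% charcoal-stripped FBS, eight-point dilution series, 24 h exposure. Membrane integrity by propidium iodide exclusion with high content imaging; bidirectional fit vs DMSO.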

Compound | outcome | AC50
Cc1oc(-c2ccccc2)nc1CCOc1ccc(C[C@H](Nc2ccccc2C(=O)c2ccccc2)C(=O)O)cc1 | inactive | –
CCC(=C(c1ccc(O)cc1)c1ccc(OCCN(C)C)cc1)c1ccccc1 | – | 63.6 µM (active)
O=C(O)Cc1cc(I)c(Oc2cc(I)c(O)c(I)c2)c(I)c1 | inactive | –

test: CCTE_Harrill_HTTr_Apoptosis_DMEM_6hr: (Pilot) CCTE's 6-hour Apoptosis Assessment for the High-Throughput Transcriptomics (HTTr) Platform, in MCF-7 cells cultured in DMEM + 10% fetal bovine serum, Harrill Lab (AID 2283981)
Procedure, shortened: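 Caspase-3/7 activation read by high content imaging with CellEvent Caspase 3/7 Green in MCF-7 cells (DMEM + 10% FBS), 6 h after dosing; eight-point dilution series. Bidirectional fitting relative to DMSO baseline.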

Compound | outcome | AC50
Cc1oc(-c2ccccc2)nc1CCOc1ccc(C[C@H](Nc2ccccc2C(=O)c2ccccc2)C(=O)O)cc1 | inactive | –
CCC(=C(c1ccc(O)cc1)c1ccc(OCCN(C)C)cc1)c1ccccc1 | – | 81.2 µM (active)
O=C(O)Cc1cc(I)c(Oc2cc(I)c(O)c(I)c2)c(I)c1 | inactive | –

test: CCTE_Harrill_HTTr_Apoptosis_DMEM_12hr: (Pilot) CCTE's 12-hour Apoptosis Assessment for the High-Throughput Transcriptomics (HTTr) Platform, in MCF-7 cells cultured in DMEM + 10% fetal bovine serum, Harrill Lab (AID 2283982)
Text: This is a cell-based assay that evaluates apoptosis using high content imaging to evaluate activation of caspase-3/7 using the CellEvent Caspase 3/7 Green detection reagent in 384-well format.One of seven assay components measured from the CCTE_Harrill_HTTr_Apoptosis assay. This was part of a pilot experiment. This is a cell-based assay that evaluates apoptosis in MCF-7 cells cultured in DMEM + 10% fetal bovine serum. High content imaging is used to evaluate activation of caspase-3/7 using the CellEvent Caspase 3/7 Green detection reagent. Measurements are taken at 12 hours after chemical dosing in 384-well format.The assay component endpoint CCTE_Harrill_HTTr_Apoptosis_DMEM_12hr was analyzed with bidirectional fitting relation to DMSO as the negative control and baseline of activity. Using a type of viability reporter, gain-of-signal activity can be used to evaluate activation of caspase-3/7 using the CellEvent Caspase 3/7 Green detection reagent to understand changes in apoptosis. To generalize the intended target to other relatable targets, this assay endpoint is annotated to cell cycle, where the subfamily is apoptosis.
Chemicals were tested in MCF7 cells in an eight point dilution series with a twelve hour exposure duration.

Compound | outcome | AC50
Cc1oc(-c2ccccc2)nc1CCOc1ccc(C[C@H](Nc2ccccc2C(=O)c2ccccc2)C(=O)O)cc1 | inactive | –
CCC(=C(c1ccc(O)cc1)c1ccc(OCCN(C)C)cc1)c1ccccc1 | – | 84 µM (active)
O=C(O)Cc1cc(I)c(Oc2cc(I)c(O)c(I)c2)c(I)c1 | inactive | –

test: CCTE_Harrill_HTTr_Apoptosis_DMEM_24hr: (Pilot) CCTE's 24-hour Apoptosis Assessment for the High-Throughput Transcriptomics (HTTr) Platform, in MCF-7 cells cultured in DMEM + 10% fetal bovine serum, Harrill Lab (AID 2283983)
Procedure, shortened: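 MCF-7 cells in DMEM + 10% FBS, eight-point dilution series, 24 h exposure. Caspase-3/7 activation imaged by high-content imaging with CellEvent Caspase 3/7 Green. Bidirectional curve fitting against DMSO baseline.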

Compound | outcome | AC50
Cc1oc(-c2ccccc2)nc1CCOc1ccc(C[C@H](Nc2ccccc2C(=O)c2ccccc2)C(=O)O)cc1 | inactive | –
CCC(=C(c1ccc(O)cc1)c1ccc(OCCN(C)C)cc1)c1ccccc1 | – | 82.6 µM (active)
O=C(O)Cc1cc(I)c(Oc2cc(I)c(O)c(I)c2)c(I)c1 | inactive | –

test: CCTE_Harrill_HTTr_Apoptosis_PRF_DMEM_6hr: (Pilot) CCTE's 6-hour Apoptosis Assessment for the High-Throughput Transcriptomics (HTTr) Platform, in MCF-7 cells cultured phenol red-free DMEM + 10% charcoal-stripped fetal bovine serum, Harrill Lab (AID 2283984)
Procedure, shortened: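 MCF-7 cells in phenol red-free DMEM + 10% charcoal-stripped FBS, eight-point dilution series, 6 h exposure. Caspase-3/7 activation imaged by high-content imaging with CellEvent Caspase 3/7 Green; bidirectional fit versus DMSO baseline.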

Compound | outcome | AC50
Cc1oc(-c2ccccc2)nc1CCOc1ccc(C[C@H](Nc2ccccc2C(=O)c2ccccc2)C(=O)O)cc1 | inactive | –
CCC(=C(c1ccc(O)cc1)c1ccc(OCCN(C)C)cc1)c1ccccc1 | – | 76.1 µM (active)
O=C(O)Cc1cc(I)c(Oc2cc(I)c(O)c(I)c2)c(I)c1 | inactive | –

test: CCTE_Harrill_HTTr_Apoptosis_PRF_DMEM_24hr: (Pilot) CCTE's 24-hour Apoptosis Assessment for the High-Throughput Transcriptomics (HTTr) Platform, in MCF-7 cells cultured in phenol red-free DMEM + 10% charcoal-stripped fetal bovine serum, Harrill Lab (AID 2283986)
Procedure, shortened: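 MCF-7 cells in phenol red-free DMEM with 10% charcoal-stripped FBS, exposed 24 h across an eight-point dilution series. Caspase-3/7 activation imaged with CellEvent Green by high content imaging; bidirectional fitting against DMSO.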

Compound | outcome | AC50
Cc1oc(-c2ccccc2)nc1CCOc1ccc(C[C@H](Nc2ccccc2C(=O)c2ccccc2)C(=O)O)cc1 | inactive | –
CCC(=C(c1ccc(O)cc1)c1ccc(OCCN(C)C)cc1)c1ccccc1 | – | 80.8 µM (active)
O=C(O)Cc1cc(I)c(Oc2cc(I)c(O)c(I)c2)c(I)c1 | inactive | –
